Screen size: about 290,000 compounds; about 11,000 (3.8%) were called active. The sample as a whole holds a higher share of actives than the screen did. Values without a mark were called inactive.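 The calls were made as follows: active = mean replicate inhibition above about 79%, with every replicate also reaching it (limit read from the data); inconclusive = only one of the two criteria met; inactive = mean below limit and not every replicate reaching it.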

The target in this experiment is FAD-linked sulfhydryl oxidase ALR (Homo sapiens) (UniProt P55789). In words: inhibitors of human ALR sulfhydryl oxidase, primary screen, biochemical, H2O2 detection, HRP-luminol luminescence, single point (AID 485317). The following applies: purified ALR, DTT oxidation, hits give high values, concentration not given here.
Sequence of FAD-linked sulfhydryl oxidase ALR (Homo sapiens) (P55789 whole entry, looked up): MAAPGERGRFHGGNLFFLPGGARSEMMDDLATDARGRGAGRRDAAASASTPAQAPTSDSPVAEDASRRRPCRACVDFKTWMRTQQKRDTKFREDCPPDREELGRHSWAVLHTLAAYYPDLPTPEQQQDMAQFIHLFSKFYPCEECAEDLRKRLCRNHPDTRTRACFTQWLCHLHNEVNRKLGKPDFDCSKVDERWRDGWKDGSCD
By inhibition is commonly meant the change of the read-out against control, counted positive when it falls. On to `CN(CCc1ccccc1)C(=O)c1cccc(NC(=O)Cc2ccc([N+](=O)[O-])cc2)c1`, for which the inhibition is 1%. As to `CSC(=S)N/N=C/c1c[nH]c2ccccc12`, the inhibition was 64.4%. The figure for `O=C(OCc1cc(=O)n2ccsc2n1)C1(c2ccc(Cl)cc2)CC1` is -1.54%. The figure for `CC1CCCCC1NC(=O)COc1ccc(C#N)cc1` (centres undefined) is 0.208%. As to `CSCCC1NC(=O)N(CC(=O)Nc2cccc(S(=O)(=O)N3CCCCCC3)c2)C1=O` (centres undefined), the inhibition is 9.93%.

`COc1ccc(OC)c(S(=O)(=O)N2CCCC(C(=O)N3CCC(C(N)=O)CC3)C2)c1` (centres undefined): the inhibition is -3%. For `COc1ccc(S(=O)(=O)N2CCN(C(C)C(=O)Nc3ccc(C(C)C)cc3)CC2)cc1` (centres undefined), the inhibition is -3.15%.

In the case of `COc1ccc(-c2nn(-c3ccccc3)cc2CN2CCCO2)c(F)c1`, the inhibition was 83.5% (active). On to `C=CC[C@@H](CC(=O)N[C@@H](CO)Cc1ccccc1)C(=O)NCCOC(=O)[C@@H](CC=C)CC(=O)OC(C)(C)C`, for which the inhibition is 0.56%. Then `C=CC[C@H](CC(=O)N(CCO)Cc1ccccc1)C(=O)N[C@@H](COC(=O)[C@@H](CC=C)Cc1ccc(F)cc1)Cc1ccccc1`, with -4.83%. Then `CCOC(=O)Cc1csc(SCc2cc(=O)oc3cc(O)ccc23)n1`, with 97.7% (active); and `O=c1c2ccccc2ncn1/N=C/c1ccccc1`, with -10.9%; and `COc1cccc(OC)c1C(=O)Nc1ccc(N2CCCCC2)cc1`, with 86% (active).

Consider `Cc1nccn1CC(=O)N/N=C/c1ccc(O)c(O)c1`, for which the inhibition was 99.4% (active). Turning to `CCCCNC(=O)N(O)C1N(/N=C/c2ccccc2O)C(=S)SC1(C)C` (centres undefined), the inhibition was -2.9%.

On to `CCOc1ccccc1N=C1NC(=O)CS1`, for which the inhibition is -4.82%. The figure for `O=C(CSc1nc2ccccc2c(=O)n1CCCO)NC1CC1` is 0.869%; for `Cc1ccnc(N2CCCC(C(=O)Nc3cc(F)ccc3C)C2)n1` (centres undefined) it is 87.3% (active); for `COc1ccccc1NC(=O)CSc1nnc(Cn2nnc(-c3ccccc3)n2)n1-c1ccccc1` it is -1.41%. For `O=C(COC(=O)CSc1ccccc1)Nc1ccc(F)cc1F`, the inhibition was 0.233%.

With `Cn1c(SCC(=O)N/N=C/c2ccc(O)c(O)c2)nc2ccccc21`, the inhibition was 98.9% (active).

As to `O=C(COC(=O)c1ccc(F)cc1)Nc1ccc2c(c1)OCO2`, the inhibition was -9.08%.

As to `COc1ccc(-c2sc3ccc(OC)cc3c2C#Cc2ccccn2)cc1`, the inhibition is 0.498%. In the case of `Cc1ccc(OCc2n[nH]c(=S)n2-c2ccc(C)cc2)cc1`, the inhibition was 47.3%. Take `COc1cc(/C=C2\CCCc3c2nc2ccccc2c3C(=O)O)cc(Cl)c1O`: the inhibition is 98.2% (active). Then `COc1ccc([N+](=O)[O-])cc1-c1nc2ccccc2nc1-c1ccccc1`, with -10.3%; and `C=CCC(NCc1ccco1)c1ccc(OC)cc1` (centres undefined), with 1.8%; and `O=C(Cn1cnc2c(nnn2-c2ccccc2)c1=O)N1CCC(Cc2ccccc2)CC1`, with -5.43%. The figure for `COc1cc(/C=C2\Oc3ccc(C#Cc4ccc(O)cc4)cc3C2=O)cc(OC)c1` is 4.14%; for `COc1ccc(/C=C2\SC(=O)N(CCC(=O)NC3CCS(=O)(=O)C3)C2=O)cc1` (centres undefined) it is -3.27%. Then `Cc1cc(O)ccc1NC1=CC(=O)CC(C)(C)C1`, with 92.3% (active); and `Cc1ccc(S(=O)(=O)N2CCN(C(=O)c3cccs3)CC2)cc1`, with -6.58%.

Turning to `Cc1cs/c(=N\N=C\c2ccc(O)cc2)n1Cc1ccco1`, the inhibition was 98.6% (active).

Turning to `CC(=O)Nc1ccc(NC(=O)C(C)OC(=O)C2CC(=O)N(CCc3ccccc3)C2)cc1` (centres undefined), the inhibition is -1.82%. Regarding `COCCn1c(C)cc(C(=O)CSc2nnc(C3CC3)n2C2CC2)c1C`, the inhibition was 13.1%. The figure for `O=S(=O)(c1ccc(F)cc1)N1CCN=C1SCc1cccc(F)c1` is -6.25%; for `CCOC(=O)CSc1nc(C)c(Oc2ccc(Cl)cc2Cl)c(=O)[nH]1` it is -20.9%. Take `COc1ccc(C(=O)NC2CC(C)(C)Cc3c2cnn3-c2ccccc2)c(OC)c1` (centres undefined): the inhibition is 0.864%. Then `Cc1ccc(N2NC(=O)/C(=C/C=C/c3ccco3)C2=O)cc1C`, with 97.4% (active); and `CC1CCc2[nH]c3ccc(C(=O)N(C)CC(=O)Nc4cccc(F)c4)cc3c2C1` (centres undefined), with 2.5%.

On to `CN(c1ccccc1)S(=O)(=O)c1cc(C(=O)Nc2nc3ccccc3[nH]2)ccc1Cl`, for which the inhibition was 94.8% (active). Then `CSc1ncccc1C(=O)NCC(c1ccco1)N1CCCCC1` (centres undefined), with -3.83%. The figure for `Nc1nc(SCC(=O)NN(c2ccccc2)c2ccccc2)n[nH]1` is 87.6% (active). `O=S(=O)(Nc1ccc2cn[nH]c2c1)c1ccccc1`: the inhibition is -80.8%. With `Brc1ccc(CSc2ccc(-c3ccco3)nn2)cc1`, the inhibition is 98.2% (active).

Regarding `CC1(C)O[C@@H]2[C@H](O1)[C@@H](COS(=O)(=O)O)O[C@H]2n1cnc2c(=O)[nH]cnc21`, the inhibition was -3.87%.

As for `Nc1ccccc1/C=N\N=C/c1ccccc1N`, the inhibition was -2.8%.

Regarding `Cc1ccc(OCC(=O)Oc2ccccc2[N+](=O)[O-])cc1`, the inhibition is 8.6%.

As to `CSc1ccc(/C=C2\NC(=O)NC2=O)cc1`, the inhibition is 4.58%. For `O=C(OCC(=O)N1CCN(c2ccccc2)CC1)c1ccc([N+](=O)[O-])s1`, the inhibition was -44.6%. Then `CCCn1c(CCNc2nc(-c3ccc(OC)cc3)cs2)nc2ccccc21`, with 12.7%; and `COc1ccc(S(=O)(=O)NC(C)C(=O)Nc2cccc([N+](=O)[O-])c2)cc1` (centres undefined), with 3.92%; and `Oc1ccc2ccccc2c1N=Nc1nccs1`, with -13.2%.

As for `Cc1cc(C(=O)CC#N)c(C)n1CC(F)(F)F`, the inhibition is 94.8% (active).

`Cc1ccc(CNC(=O)c2ccc3c(c2)S(=O)(=O)c2ccccc2C3=O)cc1`: the inhibition was -10.2%.

Turning to `Cc1cc(=O)oc2cc(NC(=O)C(C)Oc3ccccc3)ccc12` (centres undefined), the inhibition is -2.52%. The figure for `Cc1ccc(OCC(=O)NC(C)c2ccccc2)cc1C` (centres undefined) is -10.2%; for `O=C(COC(=O)c1cccnc1Cl)NC(=O)NC1CCCCC1` it is -0.213%. Take `CCc1nnc(NC(=O)CSc2nnc(Cc3ccccc3)n2-c2ccc(OC)cc2)s1`: the inhibition was -14.6%. The figure for `COc1cccc(NC(=S)NCc2ccccn2)c1` is -3.74%. The figure for `Cn1c(CCN2CCCC2)nc2cc(NS(=O)(=O)c3ccccc3)ccc21` is -0.934%; for `Oc1c(C(c2cccs2)N2CCN(c3ccc(F)cc3)CC2)sc2ncnn12` (centres undefined) it is 95.5% (active). Then `O=C(C1CC1)N1CCN=C1SCc1ccc(Cl)cc1`, with 98.3% (active); and `COc1ccc(CNC(=O)Cc2ccc(-c3ccccc3)cc2)cc1OC`, with -4.45%; and `CCN(CC)CCn1c2c(c(SCC(=O)Nc3nc4ccccc4s3)nc1=O)CCCC2`, with 98.7% (active).

In the case of `NC(=O)c1ccsc1NC(=O)COC(=O)Cc1n[nH]c(=O)c2ccccc12`, the inhibition is -7.95%. The figure for `CC(C)(C)NC(=O)CSC(=Nc1ccccc1F)NC#N` is 98.7% (active); for `O=C(CNC(=O)Cc1ccccc1)N=Nc1c(O)[nH]c2ccc(Br)cc12` it is 10.6%. On to `CSc1ccc(NC(=O)/C=C/C(=O)O)cc1`, for which the inhibition is 0.113%. The figure for `Cc1ccc(Cc2nnc(SCC(=O)Nc3ccccc3C)[nH]c2=O)cc1` is -2.8%; for `Cc1ccccc1NC(=O)C(C)OC(=O)CCC(=O)N(CC(C)C)c1c(N)n(CC(C)C)c(=O)[nH]c1=O` (centres undefined) it is -8.82%; for `Cc1ccc(CC(=O)Nc2ccc(S(=O)(=O)N3CCOCC3)cc2)cc1C` it is -2.53%.

For the compound `O=c1[nH]c(/C=C/c2cccc(Br)c2)nc2ccccc12`, the inhibition is -2.23%. Then `O=C(c1ccc(F)c(S(=O)(=O)N2CCOCC2)c1)N(CCc1ccccc1)Cc1ccccc1`, with -7.64%; and `O=C1CC(NNc2ccccc2)C(=O)N1c1cccc(Cl)c1` (centres undefined), with 98% (active); and `CC1(C)CC[C@]2(C(=O)O)CC[C@]3(C)C(=CCC4[C@@]5(C)CC[C@H](O)C(C)(C)C5[C@H](O)C[C@]43C)[C@@H]2C1` (some centres undefined), with -9.76%. Consider `COC(=O)c1cccc(C(=O)N2CCCC(Nc3ccc4c(c3)OCCO4)C2)c1` (centres undefined), for which the inhibition is 93.9% (active). The figure for `CN(CC(=O)Nc1ccc(Cl)cc1)C(=O)c1ccc(COc2ccccc2)cc1` is -2.8%. For the compound `O=C(/C=C/Sc1ncn[nH]1)c1ccc(Cl)cc1`, the inhibition was 98.6% (active). The figure for `O=C1CSC(=S)N1c1ccc(Cl)c(Cl)c1` is 38.1%. The figure for `CC(=O)N1CCc2c(sc(NC(=O)CCS(=O)(=O)c3ccc(C)cc3)c2C(N)=O)C1` is -33.3%; for `CC(OC(=O)c1ccc([N+](=O)[O-])cc1)C(=O)NCC1CCCCC1` (centres undefined) it is -1.04%; for `O=C(NCCc1ccccc1)c1ccc2c(c1)N(Cc1ccccc1)CCS2` it is 10.1%.

For the compound `CCC(C)(C)NC(=O)C1c2ccccc2Oc2ccccc21`, the inhibition is -6.09%. Regarding `COc1cccc2sc(Nc3nc(C)c(C(C)=O)s3)nc12`, the inhibition was 32.7%.

Regarding `CCCC[C@@H]1CN=C(N)N1CCc1cccc(F)c1`, the inhibition was -12.6%. `COc1ccc(CNC(=O)COC(=O)C(CCSC)N2C(=O)c3ccccc3C2=O)cc1` (centres undefined): the inhibition is -2.44%. Then `COc1ccc(C2(O)C(=O)Nc3ccccc32)cc1` (centres undefined), with -1.7%; and `COc1cccc(C(=O)OCC(=O)c2[nH]c(C)c(C(C)=O)c2C)c1`, with -3.4%. The figure for `Cc1nc2ccccc2nc1N/N=C/c1ccc(O)cc1O` is 95.7% (active); for `N#CCc1c(C#N)c(N)nc(N2CCCC2)c1C#N` it is 6.64%.

For the compound `Cc1cc(Br)ccc1NC(=O)CN(C)C(=O)CN1C(=O)NC2(CCCC2)C1=O`, the inhibition was -8.04%. Turning to `COc1ccccc1N1CCN(C(=O)c2cc3c(-c4ccc(Cl)cc4)nn(C)c3s2)CC1`, the inhibition was -109%.

In the case of `COc1cc(/C=N/NC(=O)c2cc(-c3ccccc3C)nc3ccccc23)cc(OC)c1O`, the inhibition was -3.08%.

Source of the values: PubChem BioAssay AID485317 (Broad Institute, 2010).
